Several values for one entry are separate records, joined by “and”; a condition that tells them apart may be missing. Equal values may be shown once. Where a structure was tested more than once in an assay, its records may differ in their call. Activity calls are given as the source filed them. The calls were made as follows: active = hit-call score of the fitted dose curve at least 0.9, where 1 is the maximum; inactive = score below 0.9.
Tests used:
[1] = biological target: Transcription factor E2F1 (Homo sapiens) (UniProt Q01094); assay: ATG_E2F_CIS: Attagene CIS-FACTORIAL HepG2 Assay for human E2F Transcription Factor 1 (AID 2282935); conditions: HepG2 Attagene cis-reporter, E2F reporter RNA transcripts; actives raise or lower the signal
In short: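 Cis-element reporter mRNA induction in transiently transfected HepG2, 24 h exposure. Activity fitted in both directions relative to DMSO negative control.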

[2] = ATG_E_Box_CIS: Attagene CIS-FACTORIAL HepG2 Assay for human Enhancer Box (E-box) (AID 2282936); conditions: HepG2 E-box cis-reporter transcription, actives raise or lower the signal
In short: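 Cells: HepG2 (human liver), transient MRTU transfection. Exposure 24 h. RNA → oligo(dT) RT → PCR → 6-FAM label → HpaI → CE. Activity fitted both directions relative to DMSO.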

[3] = ATG_M_61_CIS: Attagene CIS-FACTORIAL HepG2 Assay for M61 Transcription Factor (Internal Marker) (AID 2282937); conditions: HepG2 Attagene CIS-FACTORIAL M61 internal marker reporter; actives raise or lower the signal
In short: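 HepG2 cells transiently transfected with cis-element-driven multiple reporter transcription units, dosed for 24 h. Reporter mRNA measured by RT-PCR, 6-FAM primer-extension labelling, HpaI digestion and capillary electrophoresis; bidirectional fit versus DMSO baseline.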

[4] = ATG_EGR_CIS: Attagene CIS-FACTORIAL HepG2 Assay for human Early Growth Response 1 (EGR1) (AID 2282938); conditions: HepG2 Attagene CIS-FACTORIAL EGR reporter mRNA; actives raise or lower the signal
In short: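 HepG2 cells transiently transfected with cis-promoter-driven multiplexed reporter transcription units; reporter mRNA measured 24 h after compound dosing by RT-PCR, 6-FAM primer extension, HpaI digestion and capillary electrophoresis. Bidirectional fit versus DMSO baseline.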

[5] = ATG_M_19_CIS: Attagene CIS-FACTORIAL HepG2 Assay for M19 Transcription Factor (Internal Marker) (AID 2282939); conditions: HepG2 Attagene CIS-FACTORIAL M19 internal marker reporter; actives raise or lower the signal
In short: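 HepG2, MRTU transient transfection, 24 h dosing. Total RNA → RT-PCR → 6-FAM primer extension → HpaI digest → CE fluorescence. Bidirectional curve fit, DMSO negative control.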

[6] = ATG_ERE_CIS: Attagene CIS-FACTORIAL HepG2 Assay for Estrogen Response Element (ERE) (AID 2282940); conditions: HepG2 ERE cis-reporter, Attagene RNA transcript; actives raise or lower the signal
In short: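 After a 24 h chemical treatment, RNA from reporter-transfected HepG2 cells is reverse-transcribed, PCR-amplified and fluorescently labelled. Fragments separated by capillary electrophoresis give reporter signal; DMSO serves as negative control.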

[7] = ATG_Ets_CIS: Attagene CIS-FACTORIAL HepG2 Assay for human Erythroblast Transformation Specific (ETS) (AID 2282941); conditions: HepG2 ETS cis-reporter transcription, actives raise or lower the signal
In short: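 HepG2 cells transiently transfected with cis-promoter reporter transcription units were dosed for 24 h; reporter mRNA was measured by RT-PCR, 6-FAM primer extension, HpaI digestion and capillary electrophoresis, with bidirectional fitting against DMSO baseline.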

[8] = biological target: Hepatocyte nuclear factor 3-beta (Homo sapiens) (UniProt Q9Y261); assay: ATG_FoxA2_CIS: Attagene CIS-FACTORIAL HepG2 Assay for human Forkhead box A2 (FOXA2) (AID 2282942); conditions: HepG2 cis-reporter transcription factor activity, 24 h; actives raise or lower the signal
In short: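 HepG2 cells transiently transfected with multiple cis-regulated reporter transcription units, dosed for 24 h. Reporter mRNA measured by RT-PCR, 6-FAM labelling, HpaI digestion and capillary electrophoresis; bidirectional fitting against DMSO baseline.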

[9] = ATG_FoxO_CIS: Attagene CIS-FACTORIAL HepG2 Assay for human Forkhead box O (FoxO) (AID 2282943); conditions: HepG2 Attagene cis-reporter, FoxO element, mRNA; actives raise or lower the signal
In short: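 Endogenous transcription factor activity read from multiplexed cis-promoter reporter transcripts in transiently transfected HepG2, 24 h after dosing. Reporter RNA measured via RT-PCR plus capillary electrophoresis of FAM-labeled products; gain or loss relative to DMSO.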

[10] = ATG_GATA_CIS: Attagene CIS-FACTORIAL HepG2 Assay for human GATA Binding Protein (AID 2282944); conditions: HepG2 GATA cis-element reporter, Attagene multiplex mRNA; actives raise or lower the signal
In short: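 Cells: HepG2, transiently transfected with cis-regulated reporter transcription units. Exposure: 24 h. Detection: RT-PCR plus capillary electrophoresis of FAM-labeled fragments. Analysis: bidirectional, DMSO as baseline.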

[11] = ATG_GLI_CIS: Attagene CIS-FACTORIAL HepG2 Assay for human Zinc Finger Protein GLI1 (AID 2282945); conditions: HepG2, Attagene cis-factorial reporter mRNA, GLI element; actives raise or lower the signal
In short: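 Bidirectional curve fits relative to DMSO, using reporter mRNA levels from RT-PCR plus capillary electrophoresis. Cells were HepG2 transiently carrying cis-regulated reporter constructs, harvested 24 h after dosing.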

[12] = ATG_GRE_CIS: Attagene CIS-FACTORIAL HepG2 Assay for human Glucocorticoid Response Elements (GRE) (AID 2282947); conditions: HepG2 GRE cis-reporter, Attagene multiplex mRNA; actives raise or lower the signal
In short: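 Transient MRTU transfection of human HepG2 liver cells; cis-regulated reporters report endogenous factors. 24 h dosing → RNA isolation → RT-PCR → 6-FAM primer extension → HpaI cut → CE fragment analysis. Bidirectional fit, DMSO negative control.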

[13] = ATG_ISRE_CIS: Attagene CIS-FACTORIAL HepG2 Assay for human Interferon Regulatory Factor 1 (IRF1) binding to an Interferon-Stimulated Response Element (ISRE) (AID 2282948); conditions: HepG2 ISRE cis-reporter (Attagene), mRNA transcription readout; actives raise or lower the signal
In short: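 HepG2 cells transiently transfected with multiplexed cis-promoter reporter units; after 24 h compound exposure, reporter mRNA quantified by RT-PCR, FAM labelling, HpaI digestion and capillary electrophoresis. Bidirectional fit versus DMSO baseline.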

[14] = ATG_M_32_CIS: Attagene CIS-FACTORIAL HepG2 Assay for M32 Transcription Factor (Internal Marker) (AID 2282949); conditions: HepG2 Attagene cis-factorial M32 reporter, mRNA; actives raise or lower the signal;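 also: background control marker of the multiplexed CIS panel rather than a real target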
In short: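 Fluorescent capillary electrophoresis peaks of HpaI-digested, FAM-labelled RT-PCR reporter products give the signal. Source: transiently transfected human liver HepG2 cells, 24 h after chemical dosing; bidirectional fitting against DMSO.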

[15] = ATG_M_06_CIS: Attagene CIS-FACTORIAL HepG2 Assay for M06 Transcription Factor (Internal Marker) (AID 2282950); conditions: HepG2 Attagene CIS-FACTORIAL M06 internal marker reporter; actives raise or lower the signal
In short: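 Measured 24 h post-dosing in transiently transfected HepG2 cells, this internal-marker endpoint reports reporter mRNA via RT-PCR with fluorescent primer extension and capillary electrophoresis. DMSO served as negative control and baseline for bidirectional fitting.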

[16] = biological target: Hepatocyte nuclear factor 6 (Homo sapiens) (UniProt Q9UBC0); assay: ATG_HNF6_CIS: Attagene CIS-FACTORIAL HepG2 Assay for human Hepatocyte Nuclear Factor 6 (HNF6) (AID 2282952); conditions: HepG2 Attagene cis-factorial HNF6 reporter transcription; actives raise or lower the signal
In short: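 Reporter mRNA induction or loss in HepG2 after 24 h exposure; transient cis-MRTU transfection; fragments quantified by capillary electrophoresis; bidirectional analysis, DMSO as negative control.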

[17] = ATG_MRE_CIS: Attagene CIS-FACTORIAL HepG2 Assay for human Metal Responsive Element (MRE) (AID 2282954); conditions: HepG2 MRE cis-reporter transcription, Attagene multiplex; actives raise or lower the signal
In short: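 Transient MRTU transfection of HepG2 (FuGene 6); 24 h dosing; total RNA → oligo(dT) RT, PCR, 6-FAM primer extension, HpaI cut, CE. Bidirectional fit vs DMSO.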

[18] = biological target: Bile acid receptor (Homo sapiens) (UniProt Q96RI1); assay: ATG_IR1_CIS: Attagene CIS-FACTORIAL HepG2 Assay for human Nuclear Receptor Subfamily 1 Group H Member 4 (NR1H4), IR1 submotif (AID 2282946); conditions: IR1 reporter transcription, actives raise or lower the signal
In short: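 Cells (human HepG2) carry transiently transfected cis-promoter reporter transcription units. Compounds are incubated 24 h, total RNA is reverse-transcribed and amplified, and labelled fragments are resolved by capillary electrophoresis. Curves use DMSO as baseline.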

[19] = biological target: Hypoxia-inducible factor 1-alpha (Homo sapiens) (UniProt Q16665); assay: ATG_HIF1a_CIS: Attagene CIS-FACTORIAL HepG2 Assay for human Hypoxia Inducible Factor 1 (HIF1A) (AID 2282951); conditions: HepG2 Attagene cis-factorial HIF1a reporter transcription; actives raise or lower the signal
In short: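 HepG2 cells transiently transfected with multiplexed cis-promoter reporter units; reporter mRNA read 24 h after dosing by RT-PCR, 6-FAM primer-extension labelling, HpaI digestion and capillary electrophoresis. Bidirectional fit versus DMSO baseline.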

[20] = biological target: Heat shock factor protein 1 (Homo sapiens) (UniProt Q00613); assay: ATG_HSE_CIS: Attagene CIS-FACTORIAL HepG2 Assay for human Heat Shock Transcription Factor 1 (HSE) (AID 2282953); conditions: HepG2 HSE cis-reporter, Attagene RNA transcription; actives raise or lower the signal
In short: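 Reporter mRNA induction in HepG2 is measured 24 h after dosing, using transiently transfected multiplexed cis-regulated reporter units. Signal comes from capillary electrophoresis of labelled RT-PCR products, with DMSO as negative control.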

Measured: AC50

Sequence of Transcription factor E2F1 (Homo sapiens) (Q01094 whole entry, looked up): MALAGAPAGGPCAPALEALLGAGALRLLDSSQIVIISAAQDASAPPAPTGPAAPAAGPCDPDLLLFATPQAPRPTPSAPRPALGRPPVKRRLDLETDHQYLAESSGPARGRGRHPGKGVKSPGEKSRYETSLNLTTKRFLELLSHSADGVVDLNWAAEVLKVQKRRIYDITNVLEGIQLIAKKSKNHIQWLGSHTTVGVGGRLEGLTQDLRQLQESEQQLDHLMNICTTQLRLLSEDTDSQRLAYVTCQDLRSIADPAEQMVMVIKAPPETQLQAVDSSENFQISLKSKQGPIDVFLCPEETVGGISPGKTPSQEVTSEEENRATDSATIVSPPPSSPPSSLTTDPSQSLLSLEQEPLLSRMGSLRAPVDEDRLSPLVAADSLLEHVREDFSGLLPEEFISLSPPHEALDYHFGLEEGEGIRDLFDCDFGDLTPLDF
Sequence of Bile acid receptor (Homo sapiens) (Q96RI1 whole entry, looked up, the tested form may be a part): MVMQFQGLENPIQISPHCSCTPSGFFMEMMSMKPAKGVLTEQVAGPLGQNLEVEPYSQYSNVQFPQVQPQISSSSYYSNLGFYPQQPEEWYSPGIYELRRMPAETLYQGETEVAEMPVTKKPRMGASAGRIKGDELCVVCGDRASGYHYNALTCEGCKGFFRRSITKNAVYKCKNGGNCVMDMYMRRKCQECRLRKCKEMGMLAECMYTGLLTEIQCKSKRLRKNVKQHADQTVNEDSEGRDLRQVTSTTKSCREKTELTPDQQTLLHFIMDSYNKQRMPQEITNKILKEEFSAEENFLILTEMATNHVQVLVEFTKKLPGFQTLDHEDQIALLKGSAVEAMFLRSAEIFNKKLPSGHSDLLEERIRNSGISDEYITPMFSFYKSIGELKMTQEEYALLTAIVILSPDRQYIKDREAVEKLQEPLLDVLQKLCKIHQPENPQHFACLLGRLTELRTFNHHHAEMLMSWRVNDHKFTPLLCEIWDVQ
Sequence of Hepatocyte nuclear factor 3-beta (Homo sapiens) (Q9Y261 whole entry, looked up): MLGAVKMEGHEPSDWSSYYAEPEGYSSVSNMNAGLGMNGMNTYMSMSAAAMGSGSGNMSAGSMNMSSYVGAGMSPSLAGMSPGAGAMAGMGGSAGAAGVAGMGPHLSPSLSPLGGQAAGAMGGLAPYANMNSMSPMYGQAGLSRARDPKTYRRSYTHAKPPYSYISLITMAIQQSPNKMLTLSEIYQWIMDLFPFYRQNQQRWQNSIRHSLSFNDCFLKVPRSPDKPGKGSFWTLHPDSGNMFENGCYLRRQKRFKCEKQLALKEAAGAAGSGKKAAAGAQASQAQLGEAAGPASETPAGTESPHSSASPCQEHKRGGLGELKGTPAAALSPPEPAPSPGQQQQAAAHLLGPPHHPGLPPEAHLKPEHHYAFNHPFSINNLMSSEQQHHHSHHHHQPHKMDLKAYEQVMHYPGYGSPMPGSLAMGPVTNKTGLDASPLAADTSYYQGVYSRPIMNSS
Sequence of Heat shock factor protein 1 (Homo sapiens) (Q00613 whole entry, looked up): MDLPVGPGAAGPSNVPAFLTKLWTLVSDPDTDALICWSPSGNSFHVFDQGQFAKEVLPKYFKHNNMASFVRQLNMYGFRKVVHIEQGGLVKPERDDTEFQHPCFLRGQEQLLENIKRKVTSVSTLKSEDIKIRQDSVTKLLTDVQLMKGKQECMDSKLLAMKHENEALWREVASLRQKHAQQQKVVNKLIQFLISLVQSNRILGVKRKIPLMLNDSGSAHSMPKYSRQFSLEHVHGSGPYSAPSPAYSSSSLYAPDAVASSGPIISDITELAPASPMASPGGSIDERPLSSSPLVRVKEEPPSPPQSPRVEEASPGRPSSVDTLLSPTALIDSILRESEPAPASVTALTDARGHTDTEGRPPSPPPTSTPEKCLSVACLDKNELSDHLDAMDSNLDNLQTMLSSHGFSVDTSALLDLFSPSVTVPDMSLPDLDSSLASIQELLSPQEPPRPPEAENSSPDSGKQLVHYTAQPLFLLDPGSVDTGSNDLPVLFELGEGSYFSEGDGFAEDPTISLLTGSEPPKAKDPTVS
Sequence of Hypoxia-inducible factor 1-alpha (Homo sapiens) (Q16665 whole entry, looked up): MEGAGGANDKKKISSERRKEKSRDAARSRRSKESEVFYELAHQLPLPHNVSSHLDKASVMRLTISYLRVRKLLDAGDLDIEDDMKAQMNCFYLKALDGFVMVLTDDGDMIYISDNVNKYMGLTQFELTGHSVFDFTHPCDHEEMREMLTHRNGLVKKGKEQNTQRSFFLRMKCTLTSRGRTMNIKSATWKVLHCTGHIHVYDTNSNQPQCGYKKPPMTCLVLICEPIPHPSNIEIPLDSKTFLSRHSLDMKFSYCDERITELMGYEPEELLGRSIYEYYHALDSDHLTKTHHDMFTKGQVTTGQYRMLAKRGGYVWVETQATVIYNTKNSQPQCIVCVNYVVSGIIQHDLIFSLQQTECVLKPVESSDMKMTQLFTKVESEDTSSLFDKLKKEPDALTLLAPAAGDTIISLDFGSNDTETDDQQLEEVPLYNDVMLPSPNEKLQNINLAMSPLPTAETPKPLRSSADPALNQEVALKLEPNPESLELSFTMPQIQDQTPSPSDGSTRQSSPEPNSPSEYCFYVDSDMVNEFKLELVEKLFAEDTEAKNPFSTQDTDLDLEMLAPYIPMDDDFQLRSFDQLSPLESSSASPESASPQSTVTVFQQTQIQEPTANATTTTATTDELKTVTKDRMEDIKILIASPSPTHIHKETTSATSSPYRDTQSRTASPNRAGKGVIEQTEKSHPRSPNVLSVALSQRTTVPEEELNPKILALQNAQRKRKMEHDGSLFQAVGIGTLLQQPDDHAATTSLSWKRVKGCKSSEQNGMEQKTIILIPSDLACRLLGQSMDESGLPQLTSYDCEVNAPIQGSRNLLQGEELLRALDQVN
Sequence of Hepatocyte nuclear factor 6 (Homo sapiens) (Q9UBC0 whole entry, looked up, the tested form may be a part): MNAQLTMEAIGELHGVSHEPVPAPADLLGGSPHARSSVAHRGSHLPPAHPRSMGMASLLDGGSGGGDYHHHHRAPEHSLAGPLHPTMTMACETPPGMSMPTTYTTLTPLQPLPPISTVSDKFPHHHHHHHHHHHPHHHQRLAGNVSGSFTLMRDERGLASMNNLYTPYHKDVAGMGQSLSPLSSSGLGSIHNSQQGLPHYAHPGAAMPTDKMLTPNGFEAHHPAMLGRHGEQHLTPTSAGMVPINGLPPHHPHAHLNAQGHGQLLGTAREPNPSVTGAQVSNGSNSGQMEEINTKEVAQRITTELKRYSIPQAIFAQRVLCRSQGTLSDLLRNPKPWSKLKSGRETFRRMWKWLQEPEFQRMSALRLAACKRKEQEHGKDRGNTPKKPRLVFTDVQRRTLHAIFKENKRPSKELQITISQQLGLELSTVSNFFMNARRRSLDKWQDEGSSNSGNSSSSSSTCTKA

CCOC(=O)CC(C)C
not listed: [18] | [19] | [20]
inactive: all other assays above

C=C1CC/C=C(\C)CC[C@@H]2[C@@H]1CC2(C)C
active: [2] 94.9 µM | [6] 33.8 µM | [18] 81.9 µM
not listed: [12]
inactive: all other assays above

CC(C)COC(=O)c1ccccc1
not listed: [16] | [18] | [20]
inactive: all other assays above

C#C[C@]1(O)CC[C@H]2[C@@H]3CCc4cc(O)ccc4[C@H]3CC[C@@]21C
active: [1] 60.4 µM | [2] 41.2 µM and 29.9 µM | [5] 171 µM | [9] 180 µM and 72.5 µM and 50.9 µM | [10] 139 µM and 142 µM | [11] 98.4 µM and 72.2 µM and 62.4 µM | [12] 159 µM | [13] 33.4 µM and 27.3 µM | [14] 161 µM | [20] 59.2 µM [middle of 4 runs] | [17] 52.1 µM [middle of 4 runs]
inactive: [1] | [2] | [3] | [4] | [5] | [8] | [9] | [10] | [11] | [12] | [13] | [14] | [20] | [17]

CC1=CC(C)C(C=O)C(C)C1 (configuration not stated) (tested in a mixture with another compound)
not listed: [20]
inactive: all other assays above

CCCC[N+](C)(CCCC)CCCC
not listed: [18] | [20]
inactive: all other assays above

CC(C)C(=O)OCC=Cc1ccccc1
inactive: all assays above

CC(=N[Si](C)(C)C)O[Si](C)(C)C
not listed: [20]
inactive: all other assays above

CCOC(=O)COC(=O)c1ccccc1C(=O)OCC
not listed: [18] | [19]
inactive: all other assays above

O=C(OCc1ccccc1)c1ccccc1O
active: [6] 76.3 µM
not listed: [17] | [18] | [20]
inactive: all other assays above

CCC(C)(CCCC(C)C)OC(C)=O (configuration not stated)
not listed: [18]
inactive: all other assays above

CCCCOCCOCCO
not listed: [18]
inactive: all other assays above

COc1ccc(N)c(C)c1
active: [6] 25.5 µM
not listed: [12]
inactive: all other assays above

O=C1OC2(c3ccc(O)cc3Oc3cc(O)ccc32)c2ccccc21
not listed: [16]
inactive: all other assays above

CCC(C)(C)c1cc(O)c(C(C)(C)CC)cc1O
active: [4] 14.1 µM | [9] 10.1 µM | [10] 27.2 µM | [11] 6.82 µM | [12] 24.8 µM | [13] 20.2 µM | [19] 10.7 µM | [16] 30 µM
not listed: [17] | [18] | [20]
inactive: all other assays above

Source: PubChem BioAssay (EPA / NIEHS)
